Results filed as inconclusive are left out. The source made the active and inactive calls. The call rests on the fitted dose curve; in most records, active means well fitted cell-killing curve with a large enough effect; inconclusive means small, poorly fitted or top-dose-only effect, or effect the other way; inactive means flat fitted curve, though single readings scatter.

The nature of this assay: Compound cytotoxicity measured by an ATP content assay as a counter-screen for lead compounds in human astrocytes. The settings on record: human astrocytes viability, ATP luminescence; series mostly up to 46.1 µM; activity change, negative = cytotoxicity: at the top concentration. As to the method:
National Center for Advancing Translational Sciences [NCATS] Johns Hopkins University School of Medicine Florida State University Assay Overview: Many compounds can cause cytotoxicity at high compound concentrations. […] The compound cytotoxicity may also cause side effects or toxicity in human. Thus, the compound cytotoxicity needs to be measured in each cell type and each compound incubation time - same as these in the compound screening assay. The compound cytotoxicity can be measured by cell viability assays such as the ATP content assay. We use an ATP content assay kit for cell viability measurement. It measures ATP content (level) in human astrocytes using a luminescence readout that is proportional to viable cell numbers. Decrease in the luminescence signal after the compound treatment indicates reduced cell viability and cell death caused by compound treatment.
Assay Protocol Summary: The medium for astrocytes contains AM basal medium (ScienCell, Cat.# 1801), AGS (ScienCell, Cat.# 1801), 10% FBS, and 1% Pen/Strep. The ATP content assay kit (PerkinElmer, Cat.# 6016731) was used to determine cell viability. The reagent was reconstituted and prepared as described by the manufacturer. Cells were seeded in 384- or 1536-well assay plates and cultured at 37 C with 5% CO2 for 16 to 20 hours. The typical cell seeding density in the 1536-well plate assay is 350 cells/well in 3 ul medium for astrocytes in the tissue cultured treated/PDL coated plates. Compounds were added to cells and incubated for a specific time such as 6, 24, or 72 hours before addition of the reagent mixture of the ATP content assay kit at 1:1 ratio. After incubation at room temperature for 10 minutes, the luminescence intensity in assay plates was measured using a ViewLux plate reader (PerkinElmer). […] The percentage inhibitions of the decreased cell viability by small molecules were then calculated that indicate compound cytotoxicity.
With `N#C/C(=C\c1ccc(O)c(O)c1)C(=O)Nc1ccccc1`, the “activity change, negative = cytotoxicity” value was -1.6% (inactive). Same read-out and setting: in the case of `O=c1cc(-c2ccccc2)oc2cc(O)cc(O)c12` it was -1.78% (inactive). Take `O=C(O)c1cccc(-c2noc(-c3ccccc3F)n2)c1`: the Potency is 5480 nM (active).

As for `CC(=C(CCOC(=O)C(C)C)SSC(CCOC(=O)C(C)C)=C(C)N(C=O)Cc1cnc(C)nc1N)N(C=O)Cc1cnc(C)nc1N`, the “activity change, negative = cytotoxicity” value was -9.52% (inactive). For `CCCCCCCC/C=C/C(=O)O`, the “activity change, negative = cytotoxicity” value is 11.4% (inactive). Still for that read-out and setting: in the case of `O=C(O)c1ccccc1Nc1cccc(C(F)(F)F)c1` it was 0.0564% (inactive); in that of `COc1ccc(-c2cc(=S)ss2)cc1`, -17.3% (inactive). Turning to `O=C(Nc1cc2cc[nH]c2cn1)c1ccccc1`, the Potency was 489 nM (active). Consider `O=C1NC(=O)C(=Cc2ccc(-c3ccc(F)cc3)o2)S1`, for which the “activity change, negative = cytotoxicity” value was -3.28% (inactive). For the molecule `CN(C)c1ccc(C(=C2C=CC(=[N+](C)C)C=C2)c2ccccc2)cc1`, the “activity change, negative = cytotoxicity” value was -28.5% (inactive). The same measure, in the same setting: in the case of `c1ccc(CCNc2nc(-c3ccccc3)cs2)cc1` it was -6.7% (inactive); in that of `CCOC1OC(=O)C[C@H]1NC(=O)[C@@H]1CCCN1C(=O)[C@@H](NC(=O)c1ccc(N)c(Cl)c1)C(C)(C)C` (stereo not given in full), 8.7% (inactive). As to `CCCCCCOc1ccccc1C(N)=O`, the “activity change, negative = cytotoxicity” value was 15.9% (inactive).

In the case of `Cc1csc(NC(=O)c2sc3nc4c(c(C(F)(F)F)c3c2N)CCC4)n1`, the Potency was 3460 nM (active). As for `O=C(O)CCC(=O)c1ccc(-c2ccccc2)cc1`, the “activity change, negative = cytotoxicity” value was 4.23% (inactive). As for `COc1cccc2c1C(=O)c1c(O)c3c(c(O)c1C2=O)C[C@@](O)(C(=O)CO)C[C@@H]3O[C@H]1C[C@H](N)[C@H](O[C@@H]2CCCCO2)[C@H](C)O1`, the “activity change, negative = cytotoxicity” value is -21.9% (inactive). As for `CC(C(=O)O)c1ccc(C(=O)c2ccccc2)s1` (stereo not given), the “activity change, negative = cytotoxicity” value is -13.1% (inactive).

Regarding `CC1=C(CO)C(=O)O[C@@H]([C@@H](C)[C@H]2CC[C@H]3[C@@H]4C[C@H]5O[C@]56[C@@H](O)C=CC(=O)[C@]6(C)[C@@H]4CC[C@]23C)C1`, the “activity change, negative = cytotoxicity” value is 14.6% (inactive). Still for that read-out and setting: under `Cc1ccc(O)c(-n2nc3ccccc3n2)c1` stands -22.7% (inactive).

As to `O=C(Oc1ccccc1)c1cccc(C(=O)Oc2ccccc2)c1`, the “activity change, negative = cytotoxicity” value was 6.57% [at 96.3 µM] (inactive).

Regarding `O=C1C[C@@H](c2ccc(O)cc2)Oc2cc(O)cc(O)c21`, the “activity change, negative = cytotoxicity” value is 3.17% (inactive).

With `O=C(/C=C/c1ccc(O)cc1)c1ccc(O)cc1O`, the “activity change, negative = cytotoxicity” value is 15.3% (inactive).

With `CC1(C)OC2=C(C(=O)c3ccccc3C2=O)[C@H](NCc2ccccc2)[C@H]1O`, the Potency was 8910 nM (active). The same measure, in the same setting: under `O=C(Nc1ccc([N+](=O)[O-])cc1Cl)c1cc(Cl)ccc1O` stands 1090 nM (active). Consider `CN1CC(=O)N2C(Cc3c([nH]c4ccccc34)[C@H]2c2ccc3c(c2)OCO3)C1=O` (stereo not given in full), for which the “activity change, negative = cytotoxicity” value was 0.946% (inactive).

Regarding `O=c1[nH]nc(Sc2ncc([N+](=O)[O-])s2)n1-c1ccc2c(c1)OCCO2`, the Potency is 1230 nM (active).

As for `O=C(O)Cc1ccc(-c2ccccc2)cc1`, the “activity change, negative = cytotoxicity” value is 18.3% (inactive). Same read-out and setting: under `CCOCCOC(=O)/C=C/c1ccc(OC)cc1` stands 14.2% (inactive); under `Nc1ccc(N=Nc2ccccc2)c(N)n1`, 1.34% (inactive); under `O=S(=O)(O)c1ccc2nc(-c3ccccc3)[nH]c2c1`, -7.27% (inactive). On the same count and under the same terms, under `CC(=O)Oc1cccc2c1C(=O)c1c(OC(C)=O)cc(C(=O)O)cc1C2=O` stands -14.1% (inactive); under `C=CCCCCCCCCC(=O)O`, 3.45% (inactive); under `CC[C@@]1(O)C[C@H](O[C@H]2C[C@H](N(C)C)[C@H](O[C@H]3C[C@H](O)[C@H](O[C@H]4CCC(=O)[C@H](C)O4)[C@H](C)O3)[C@H](C)O2)c2c(cc3c(c2O)C(=O)c2c(O)cccc2C3=O)[C@@H]1C(=O)OC`, -27.8% (inactive). On the same count and under the same terms, in the case of `O=S(=O)(O)CCSSCCS(=O)(=O)O` it was -2.01% (inactive); in that of `c1ccc2[nH]c(-c3cscn3)nc2c1`, -24.6% (inactive); in that of `O=C(/C=C/c1ccccc1)NCCO`, 2.38% (inactive). As to `CC(C)c1ccc2oc3nc(N)c(C(=O)O)cc3c(=O)c2c1`, the Potency was 2750 nM (active). On to `CCCC(=O)OC[C@@H](OC(=O)CCC)[C@@H](OC(=O)CCC)[C@H](Cn1c2nc(=O)[nH]c(=O)c-2nc2cc(C)c(C)cc21)OC(=O)CCC`, for which the “activity change, negative = cytotoxicity” value is -3.39% (inactive).

For the molecule `O=c1oc2cc(O)ccc2s1`, the “activity change, negative = cytotoxicity” value was -3.03% (inactive).

Consider `O=C(O)c1cc([N+](=O)[O-])ccc1NCCCc1ccccc1`, for which the “activity change, negative = cytotoxicity” value was -21.8% (inactive).

The record behind these values is PubChem BioAssay AID1224861 (National Center for Advancing Translational Sciences (NCATS), 2016).
